Data on 40 molecules can be found in PubChem BioAssay (Tox21).

Inconclusive results are not listed. Where a call stands in place of a potency, no number is given. Calls of active or inactive are those of the source. Calls come from the whole dose curve; as a rule, active = well fitted cell-killing curve with a large enough effect in the repeat runs; inconclusive = weak or mixed curves, or effect the other way; inactive = no such curve, though single readings can be large or run the other way.
Potency is the fitted concentration of half-maximal effect.

The nature of this experiment: qHTS assay to identify small molecule antagonists of the vitamin D receptor (VDR) signaling pathway - cell viability counter screen (AID 743225). Note: nearly all actives have a fitted effect of over 50% in size. To be noted: VDR-bla HEK293T viability, CellTiter-Glo luminescence, 16 h; series mostly up to 61 µM. An excerpt:
U.S. Tox21 Program National Center for Advancing Translational Sciences [NCATS] NIH Chemical Genomics Center [NCGC] U.S. Environmental Protection Agency [EPA] National Institutes of Environmental Health Sciences [NIEHS] National Toxicology Program [NTP] U.S. Food and Drug Administration [FDA] Tox21 Assay Overview: The vitamin D receptor (VDR), a member of nuclear hormone receptor superfamily, plays a critical role in calcium homeostasis and bone metabolism. It is also involved in cell differentiation and growth, and thrombogenicity. To identify the compounds that inhibit VDR signaling, the VDR-UAS-bla HEK 293T cell line (Invitrogen, Carlsbad, CA, USA) containing a beta-lactamase reporter gene under the control of an upstream activator sequence (UAS) was used to screen the Tox21 10K compound library. The cytotoxicity of the Tox21 compound library against the VDR-bla cell line was tested in parallel by measuring the cell viability using CellTiter-Glo assay (Promega, Madison, WI) in the same wells.
Tox21 Assay Protocol Summary: VDR-bla cells were dispensed at 2,000 cells/5 uL of assay medium per well into black wall/clear-bottom 1536-well plates using a Multidrop Combi (Thermo Fisher Scientific, Waltham, MA) dispenser. After the assay plates were incubated at a 37C and 5% CO2 for 4 h, 23 nL of compounds dissolved in DMSO, positive controls or DMSO only was transferred to the assay plate by a Pintool station (Kalypsys, San Diego, CA), followed by addition of 1 uL of 1-alpha, 25-Dihydroxy Vitamin D3 (3 nM, final concentration in the wells) using a Bioraptr Flying Reagent Dispenser (FRD) workstation (Beckman Coulter, Indianapolis, IN). The plates were incubated at 37C and 5% CO2 for 16 h, and then 1 uL of LiveBLAzerTM B/G FRET substrate was added using a Bioraptr FRD. The plates were incubated at room temperature for 2 h and fluorescence intensity was measured by an Envision plate reader (PerkinElmer, Shelton, CT). For cell viability readout that measures cytotoxicity, 3 ul/well of CellTiter-Glo reagent was added into the assay plates using a Bioraptr FRD. After 30 min incubation at room temperature, the luminescence intensity in the plates was measured using a ViewLux plate reader (PerkinElmer).
On the technique in general: qHTS replaces the single test concentration by a dilution series.
For the molecule `O=C(c1ccccc1)c1ccccc1O`, the Potency entry was “inactive”.

With `O=C(OCc1ccccc1)c1ccccc1O`, the Potency entry is “inactive”.

Turning to `CCOCCOCCO`, the Potency entry is “inactive”.

With `c1cc(-c2ccncc2)ccn1`, the Potency result is “inactive”.

In the case of `O=C(COc1ccc(Cl)cc1)N1CCN(Cc2ccc3c(c2)OCO3)CC1`, the Potency entry is “inactive”.

Regarding `OC[C@H]1O[C@@H]2O[C@H]3[C@H](O)[C@@H](O)[C@@H](O[C@H]4[C@H](O)[C@@H](O)[C@@H](O[C@H]5[C@H](O)[C@@H](O)[C@@H](O[C@H]6[C@H](O)[C@@H](O)[C@@H](O[C@H]7[C@H](O)[C@@H](O)[C@@H](O[C@H]8[C@H](O)[C@@H](O)[C@@H](O[C@H]1[C@H](O)[C@H]2O)O[C@@H]8CO)O[C@@H]7CO)O[C@@H]6CO)O[C@@H]5CO)O[C@@H]4CO)O[C@@H]3CO`, the Potency result is “inactive”.

On to `CC(C)OC(=O)C(C)(C)Oc1ccc(C(=O)c2ccc(Cl)cc2)cc1`, for which the Potency result was “inactive”.

Turning to `Nc1ncn([C@@H]2O[C@H](CO)[C@@H](O)[C@H]2O)c(=O)n1`, the Potency entry was “inactive”.

For the molecule `CC(=O)C1(C)CC2=C(CCCC2(C)C)CC1C` (stereo not given), the Potency result is “inactive”.

Regarding `Nc1ncnc2nc[nH]c12`, the Potency result is “inactive”.

Consider `Clc1nc(Cl)c(Cl)c(Cl)c1Cl`, for which the Potency entry is “inactive”.

Turning to `Cc1c(C(N)=O)cc([N+](=O)[O-])cc1[N+](=O)[O-]`, the Potency result is “inactive”.

Turning to `O=C1c2cccc(O)c2C(=O)c2c(O)cccc21`, the Potency result is “inactive”.

Regarding `CN(C)C(=N)N=C(N)N`, the Potency entry was “inactive”.

Consider `C=C(C)C1CC=C(C)CC1` (stereo not given), for which the Potency result is “inactive”.

For the molecule `CC(C)(C)NC(=O)[C@H]1CC[C@H]2[C@@H]3CC[C@H]4NC(=O)C=C[C@]4(C)[C@H]3CC[C@]12C`, the Potency result is “inactive”.

For the molecule `CCCc1c(OCCCCc2nn[nH]n2)ccc(C(C)=O)c1O`, the Potency result is “inactive”.

`CC(C)OB(OC(C)C)OC(C)C`: the Potency result is “inactive”.

In the case of `CC(=O)CC/C=C(\C)CCC=C(C)C`, the Potency result is “inactive”.

In the case of `COc1ccc(OC)c(C(O)CNC(=O)CN)c1` (stereo not given), the Potency entry is “inactive”.

Take `C=C(C)C(=O)OCCOC(=O)C(=C)C`: the Potency entry was “inactive”.

With `NC=O`, the Potency entry was “inactive”.

For `CCC(C)CO` (stereo not given), the Potency entry was “inactive”.

Turning to `Cc1cc2nc3c(=O)[nH]c(=O)nc-3n(C[C@H](O)[C@H](O)[C@H](O)CO)c2cc1C`, the Potency result was “inactive”.

As to `Nc1ccc(Nc2ccccc2)cc1`, the Potency result is “inactive”.

As for `OC(CCl)CCl`, the Potency entry is “inactive”.

With `Cn1cnc([N+](=O)[O-])c1Sc1ncnc2nc[nH]c12`, the Potency result was “inactive”.

Regarding `COc1ccccc1/C=C/C=O`, the Potency result is “inactive”.

As for `O=C(/C=C/C=C/c1ccc2c(c1)OCO2)N1CCCCC1`, the Potency entry is “inactive”.

`CCC(C)c1ccccc1O` (stereo not given): the Potency entry is “inactive”.

As for `CNCCCC12CCC(c3ccccc31)c1ccccc12`, the Potency was 15.5 µM (active).

Turning to `CC1=CCC(C(C)(C)O)CC1` (stereo not given), the Potency result was “inactive”.

In the case of `CCCCOCCOCCOCCO`, the Potency result is “inactive”.

For `O=C(c1ccccc1)c1ccc(O)cc1O`, the Potency entry is “inactive”.

For the molecule `CCCCOCCOCCO`, the Potency entry is “inactive”.

Turning to `c1ccc2sc(SSN3CCOCC3)nc2c1`, the Potency result is “inactive”.

On to `COc1ccc(C(=O)CC(=O)c2ccc(C(C)(C)C)cc2)cc1`, for which the Potency entry is “inactive”.

Consider `OCCO`, for which the Potency result is “inactive”.

As to `O=C1OC2(c3cc(Br)c(O)c(Br)c3Oc3c2cc(Br)c(O)c3Br)c2c(Cl)c(Cl)c(Cl)c(Cl)c21`, the Potency result was “inactive”.

Consider `CN(C)c1nc(N(C)C)nc(N(C)C)n1`, for which the Potency result is “inactive”.
